# Data: PubChem BioAssay AID540345 (The Scripps Research Institute Molecular Screening Center, 2011)
# A number with no mark means an inactive call. No rule for the calls is given here.
# Tested on: Potassium Channel [KATP]
# Test: selectivity profile over receptors, transporters, CYPs – biochemical, Ricerca HitProfilingScreen, CYP450, set 2, selectivity assay for GPR7 antagonist project, profiling panel (AID 540345)
# Details: Ricerca radioligand binding/CYP panel, at 10 µM, stronger effect = higher value
structure (smiles),measurement,value
COc1ccc(Oc2c(Cl)cnn(C3c4ccccc4-c4ccccc43)c2=O)cc1,inhibition,-5%
